Experimental findings from PubChem BioAssay (NCATS) are described below.

Values joined by “and” are separate entries in the source; they are usually repeats but may differ in a detail not shown here. Identical values can stand only once. Records with an inconclusive call do not appear. A structure can be active in one record and inactive in another. Values without a mark were called inactive. Active and inactive are the calls of the source. The call rests on the fitted dose curve; in most records, active means well fitted inhibition curve with a large enough effect; inconclusive means small, poorly fitted or top-dose-only effect; inactive means flat fitted curve, though single readings scatter.

In test [1] the test system is CRL-7250. In words: Cytotoxic Profiling of Annotated Libraries Using Quantitative High-Throughput Screening (AID 1296008). Further: potency means the concentration at half of the fitted maximal effect. On max response: on the % scale 0 is the no-effect control and ±100 the full control effect. The note with it: Five cell lines viability, CellTiter-Glo ATP luminescence, 48-72 h; max response: stronger effect = lower value. An outline of the steps:
(§1)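 Cytotoxicity was measured as CellTiter-Glo ATP luminescence, read after 10 min at room temperature. Compound treatment of the cells lasted 48 or 72 hr at 37 degrees Celsius in a qHTS format.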
For orientation: Cellular ATP, detected with luciferase, serves as a proxy for viable cell number.

For the next test, the system named is HEK293. Described as above. The note with it: Five cell lines viability, CellTiter-Glo ATP luminescence, 48-72 h; max response: stronger effect = lower value. An outline of the steps:
as §1

Test [2] relates to HaCat. The test is described as above. The note with it: Five cell lines viability, CellTiter-Glo ATP luminescence, 48-72 h; max response: stronger effect = lower value. In outline: as §1
In a further test the test system is KB-3-1. The description is as above. The settings on record: Five cell lines viability, CellTiter-Glo ATP luminescence, 48-72 h; max response: stronger effect = lower value. An outline of the steps: as §1
In the next test the test system is NIH3T3. The test is described as above. The note with it: Five cell lines viability, CellTiter-Glo ATP luminescence, 48-72 h; max response: stronger effect = lower value. An outline of the steps: as §1
The test system of test [3] is CRL-7250. In words: qHTS assay to identify novel small-molecules to repurpose for Merkel cell carcinoma treatment (AID 1296009). The settings on record: MCC and control cell lines, CellTiter-Glo viability, 72 h; at 44.8 µM (top of the series) unless noted. An outline of the steps: (§2)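 Cell viability measured by CellTiter-Glo following 72 hr compound treatment at 37 degree celsius, with NPC and MIPE libraries tested in 8- and 11-point concentration series.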
A general note: In qHTS, concentration-response curves come from the screen itself.

Test [4] has as its system HACAT. Described as above. The note with it: MCC and control cell lines, CellTiter-Glo viability, 72 h; at 44.8 µM (top of the series) unless noted. An outline of the steps:
as §2

The next test concerns HEK293T. The description is as above. The note with it: MCC and control cell lines, CellTiter-Glo viability, 72 h; at 44.8 µM (top of the series) unless noted. In outline: as §2
For another test, the system named is MCC-13. Described as above. The settings on record: MCC and control cell lines, CellTiter-Glo viability, 72 h; series mostly up to 46 µM. An outline of the steps: as §2
The next test has as its system P93_24. The test is described as follows: qHTS profiling for inhibitors of Plasmodium falciparum proliferation (AID 504749). Further: potency means the concentration at half of the fitted maximal effect. The note with it: P. falciparum in erythrocytes, SYBR Green DNA, 72 h; series mostly up to 28.7 µM. An outline of the steps:
(§3)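 In a 72 h erythrocytic culture (37 C, humidified, 5% CO2) at 2.5% hematocrit and 0.3% starting parasitemia, compounds were tested; SYBR Green I in detergent lysis buffer stained parasite DNA overnight.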

The next test deals with P94_40. The description is as above. The settings on record: P. falciparum in erythrocytes, SYBR Green DNA, 72 h; series mostly up to 28.7 µM. An outline of the steps: as §3
In the next test the test system is PAD. The test is described as above. The note with it: P. falciparum in erythrocytes, SYBR Green DNA, 72 h; series mostly up to 28.7 µM. An outline of the steps:
as §3

The next test concerns PC15. The test is described as above. The note with it: P. falciparum in erythrocytes, SYBR Green DNA, 72 h; series mostly up to 28.7 µM. In outline:
as §3

The next test deals with PC26. The test is described as above. The note with it: P. falciparum in erythrocytes, SYBR Green DNA, 72 h; series mostly up to 28.7 µM. In outline: as §3
Another test has as its system PC49. Described as above. The note with it: P. falciparum in erythrocytes, SYBR Green DNA, 72 h; series mostly up to 28.7 µM. In outline: as §3
For a further test, the system named is SC27B. Described as above. The note with it: P. falciparum in erythrocytes, SYBR Green DNA, 72 h; series mostly up to 28.7 µM. An outline of the steps: as §3
The test system of a further test is TAB109. The description is as above. The note with it: P. falciparum in erythrocytes, SYBR Green DNA, 72 h; series mostly up to 28.7 µM. An outline of the steps:
as §3

In the next test the test system is TAB113. Described as above. The note with it: P. falciparum in erythrocytes, SYBR Green DNA, 72 h; series mostly up to 28.7 µM. An outline of the steps: as §3
The subject of a further test is TAB165. The description is as above. The settings on record: P. falciparum in erythrocytes, SYBR Green DNA, 72 h; series mostly up to 28.7 µM. An outline of the steps:
as §3

The next test has as its system W2. The description is as above. The note with it: P. falciparum in erythrocytes, SYBR Green DNA, 72 h; series mostly up to 28.7 µM. In outline:
as §3
Further: nearly all actives have a fitted effect of over 60% in size.

For the compound `COc1cccc2c1[C@]13CCN(CC4CC4)[C@H](C2)[C@]1(OC)CCC(=O)C3`, the compound was called inactive in the test with CRL-7250 [1], in the test with HEK293, in the test on HaCat [2], in the test with CRL-7250 [3], with HACAT [4] and with HEK293T. Further, the max response is 7.72% with KB-3-1 and 3.8% in the test on NIH3T3. The Potency entry in the test with MCC-13 is “inactive”.
Take `CCOC(=O)c1c(C(C#N)=CN)c2ccc(Cl)c(Cl)c2n1C`: the max response is 3.66% in the test with CRL-7250 [1], -12.5% in the test with HEK293, -3.02% with KB-3-1 and 2.89% in the test on NIH3T3. The compound was called inactive with HaCat [2] and in the test with HACAT [4]. The Potency result in the test with MCC-13 is “inactive”.
Turning to `O=C(O)C(Cl)Cl`, the Potency entry in the test on P93_24, with P94_40, in the test with PAD, in the test with PC15, in the test with PC26 and in the test on PC49 was “inactive” throughout. Further, the Potency entry with SC27B, with TAB109, in the test on TAB113, in the test on TAB165, in the test on W2 and with MCC-13 was “inactive” in each case. In addition, the compound was classed as inactive with CRL-7250 [1], in the test on HEK293, in the test with HaCat [2], in the test on CRL-7250 [3], in the test on HACAT [4] and in the test on HEK293T. Further, the max response with KB-3-1 is -7.1% and -3.84%; with NIH3T3 it was -3.68%.
As for `C=CCON=C(C[C@H]1O[C@@H]2O[C@]3(C)CC[C@@H]4[C@H](C)CC[C@@H]([C@H]1C)[C@@]24OO3)[C@H]1O[C@@H]2O[C@]3(C)CC[C@H]4[C@H](C)CC[C@@H]([C@@H]1C)[C@@]24OO3`, the Potency in the test with CRL-7250 [1] was 0.935 µM (active); in the test with HEK293, 0.235 µM (active); in the test with HaCat [2], 2.96 µM (active); in the test with KB-3-1, 1.32 µM (active).
In the case of `COC1=C[C@@H]2[C@@H]3Cc4ccc(OC)c(O)c4[C@]2(CCN3C)CC1=O`, the outcome with CRL-7250 [1], with HaCat [2], in the test with KB-3-1, with NIH3T3, in the test with CRL-7250 [3] and with HACAT [4] was inactive. The max response in the test with HEK293 was 1.05% and -3.7%; in the test with HaCat [2], -2.22%; with KB-3-1 it was 1.47%. Besides, in the test with MCC-13, the Potency result was “inactive”.
Regarding `CCc1c(C(=O)C(N)=O)c2c(OCC(=O)O)cccc2n1Cc1ccccc1`, the max response in the test with CRL-7250 [1] is 2.27% and 4.29%; with HEK293, -0.0349%; in the test on HaCat [2], -1.12% and -1.77%; in the test with KB-3-1 it was 9.54%; in the test on NIH3T3 it was -3.2%. In addition, the compound was called inactive in the test with KB-3-1 and with NIH3T3. Further, the Potency result in the test with MCC-13 is “inactive”.
`Cc1cc(O)ccc1Cl`: the Potency entry with P93_24, with PAD, in the test with PC15, with PC26, in the test on PC49 and with SC27B was “inactive” each time. Besides, the Potency entry with TAB109, in the test with TAB113, in the test with TAB165, in the test on W2 and in the test on MCC-13 was “inactive” in each case. For the same compound, the outcome in the test with CRL-7250 [1], in the test with NIH3T3 and in the test with CRL-7250 [3] was inactive. Moreover, the max response with HEK293 was 0.405%; in the test on HaCat [2] it was 2.83%; with KB-3-1, -3.49%.
Take `O=[N+]([O-])c1ccc([As](=O)(O)O)cc1`: the Potency in the test with P93_24 is 5.01 µM (active); with P94_40, 7.08 µM (active); in the test with PAD, 7.94 µM (active); in the test with PC26 it was 13.5 µM (active); with SC27B, 4.47 µM (active); with TAB109 it was 6.31 µM (active). Also, the figures for the Potency in the test on TAB113, in the test with TAB165 and with W2 were 7.08 µM (active), 5.01 µM (active) and 4.78 µM (active), respectively. Moreover, the compound was called inactive in the test with CRL-7250 [1], in the test on HEK293, in the test with HaCat [2], in the test on NIH3T3, with CRL-7250 [3] and in the test with HACAT [4]. In addition, in the test on HEK293T, the result was inactive. Further, in the test on KB-3-1, the max response was -9.29%. Besides, the Potency entry in the test with MCC-13 was “inactive”.
As to `O=S(=O)(F)Cc1ccccc1`, the compound was classed as inactive in the test on CRL-7250 [1], in the test on HEK293, with CRL-7250 [3] and with HEK293T. The max response in the test with HaCat [2] was -8.02%; in the test on KB-3-1, 3.23%; with NIH3T3, 3.32%. Moreover, the Potency entry in the test with MCC-13 was “inactive”.
`O=[N+]([O-])c1c(Cl)c(Cl)cc(Cl)c1Cl`: the max response with CRL-7250 [1] is -4.27%; with HEK293 it was 4.07%; in the test on KB-3-1, -18.1%. The compound was called inactive with HaCat [2] and with NIH3T3. In addition, the outcome in the test with HACAT [4] was “inactive [at 92 µM]”. Further, the Potency entry in the test on MCC-13 was “inactive”.
Take `CSCC[C@@H](NC(=O)[C@@H](Cc1ccccc1)NC(=O)CNC(=O)CNC(=O)[C@@H](N)Cc1ccc(O)cc1)C(=O)O`: the max response was 2.24% in the test with CRL-7250 [1], 3.52% in the test on HEK293, 3.04% in the test on KB-3-1 and 2.68% in the test on NIH3T3. Besides, the compound was called inactive with HaCat [2] and in the test on HACAT [4]. Also, the Potency result with MCC-13 is “inactive”.
Consider `CCCCCC[C@H]1C(=O)O[C@H](C)[C@H](NC(=O)c2cccc(NC=O)c2O)C(=O)O[C@@H](C)[C@@H]1OC(=O)CC(C)C`, for which the Potency in the test on CRL-7250 [1] was 1.48 µM (active); in the test with HEK293 it was 0.469 µM (active). For the same compound, the max response in the test with HaCat [2] is -16%.
With `CCNC(=O)CC1N=C(c2ccc(Cl)cc2)c2cc(OC)ccc2-n2c(C)nnc21` (stereo not given), the Potency was 1.64 µM (active) with CRL-7250 [1] and 6.51 µM (active) in the test with HEK293. For the same compound, the max response was -29.2% and -3.83% in the test with CRL-7250 [1]; -10.4% in the test with HEK293; -4.28% and 0.244% and -23.7% in the test on HaCat [2]; -3.15% in the test on KB-3-1; 4.41% in the test on NIH3T3. Also, the result in the test on HEK293, with KB-3-1, in the test on NIH3T3 and with HEK293T was inactive. For the same compound, in the test on MCC-13, the Potency result was “inactive”.
